ChEMBL document CHEMBL3988442, “University of Dundee, Small-Polar-MMV Screening Library” (2021)
In all, about 48,000 compounds went through this assay and about 13,000 (27%) showed an effect of 50% or more. The list shows a part of the results.

Tested on: Wolbachia pipientis
Assay: Anti-Wolbachia Cell-Based Screen
Format: functional
Set-up: scale not given: in the data most compounds retested in dose-response had high values
Settings: 5 µM

SMILES | Percent Effect [%]
CC(C)CNC(=O)C1=NOC2(CCN(Cc3cccc(C#N)c3)C2)C1 (stereo not given) | 102.8
COc1ccccc1C(=O)NCC(c1cccn1C)N1CCOCC1 (stereo not given) | 102.1
COCC1CN(C(=O)c2ccccn2)Cc2nccn2C1 (stereo not given) | 101.9
Fc1cccc(CN2CCC(c3noc(-c4cnccn4)n3)CC2)c1F | 134.1
Cc1cc(CN2CCN(C(=O)c3sccc3C(C)C)CC2)no1 | -0.2452
CC(=O)N1CCN(CC(N)=O)CC(COc2ccccc2)C1 (stereo not given) | 106.5
CCc1ccc(CN2C[C@H](OCC(=O)N(C)C)[C@H]3COC[C@H]32)o1.O=C(O)C(F)(F)F | 117.7
c1ccc2c(c1)OCCCC2NCc1nnc2n1CCCCC2 (stereo not given) | -26
CN1CCOC(C(=O)N(C)c2ccc3c(c2)CCO3)C1 (stereo not given) | -1.104
CCc1noc(C2CCCCN2C(=O)c2ccccc2)n1 (stereo not given) | 1.293
CCC(C)CS(=O)(=O)NC(=O)C1CC1 (stereo not given) | -14.71
CC(C)c1nnc2n1CCN(C(C)c1nnc(-c3cccs3)o1)C2 (stereo not given) | -12.3
Cc1cc(O)nc(C2CCN(C(=O)CO)CC2)n1 | 98.46
O=C(Nc1ccccc1)c1ccc2c(c1)C1(CCCCC1)CN2.O=C(O)C(F)(F)F | 15.72
Cc1ccc2nc(CN3CCCCC3CCN3CCOCC3)cn2c1 (stereo not given) | 98.48
Cc1ccc(N2CCC(C(=O)O)(n3ccc(C(C)C)n3)CC2)nn1 | -12.67
CC(C)(C(=O)NCCCc1nc2ccccc2[nH]1)n1cc(Cl)cn1 | -7.293
CC(CC(=O)NCCNS(C)(=O)=O)C1CCCCC1 (stereo not given) | 132.7
CN(C(=O)c1cccc(NCc2cccs2)c1)C(C1CC1)C1CC1 | 113
C=C(C)CN(CC)Cc1nc(CC)no1 | 1.944
O=C(NC1CCS(=O)(=O)C1)c1sccc1-c1ccc(F)cc1 (stereo not given) | 12.15
COCCN(C(=O)c1cc(-c2ccc(C)s2)[nH]n1)C1CC1 | 0.109
O=C(c1cc2ccccc2s1)N1CCC(C(=O)O)(n2cccn2)CC1 | -13.71
CCc1cnc(N)nc1NCCc1ccc(OC)cc1OC | -3.798
CC(Nc1cccc(Oc2ccc(C#N)cn2)c1)C(=O)NC1CC1 (stereo not given) | 4.844

SMILES | Percent Effect [%]
COc1cccc(CN2CCC3(CCN(c4ncc(C)cn4)C3)C2=O)c1 (stereo not given) | -10.16
Cc1cc(F)ccc1OC1(C(=O)O)CCN(Cc2ccncc2)CC1 | 7.519
O=C(NCCCn1ccnc1)N1CCCC1c1ccncc1 (stereo not given) | 0.09304
CC(C(=O)NCC1(c2cccc(Br)c2)CCC1)S(C)(=O)=O (stereo not given) | -10.98
COC(=O)c1ccc(S(=O)(=O)N(C)CC(N)=O)c(Cl)c1 | -3.285
CC(C)S(=O)(=O)NCC1CCCN(C(=O)c2ccc(Cl)cc2)C1 (stereo not given) | -24.01
CN1CCCN(c2nccc(-c3c[nH]nc3-c3ccncc3)n2)CC1 | 94.49
CCc1nc(CN(C)C2CCN(CCn3cc(C#N)cn3)C2)no1 (stereo not given) | 10.97
Cc1ccc(OCC2CCCN(C(=O)CN3CCOCC3)C2)cc1 (stereo not given) | -2.27
CN1C(=O)CC(C(=O)O)C12CCN(Cc1ccc(F)cc1Cl)CC2 (stereo not given) | 0.7528
CCN(CC)C(=O)c1cnc(Sc2nccn2C)c(Cl)c1 | -3.996
CNC(=O)c1cc2c(nc1N(C)C)CCN(C)CC2.O=C(O)C(F)(F)F.O=C(O)C(F)(F)F | 0.7225
Cc1ccccc1C(=O)N1CC(C(=O)NCC2CC2)C2(CCOCC2)C1 (stereo not given) | -6.965
Cc1nnc(SCCC(=O)N(C)Cc2ccc(F)cc2F)[nH]1 | 2.141
COCCC1(CNC(=O)NCC2CCCN(C)C2)CCCC1 (stereo not given) | 2.707
N#Cc1cccnc1N1CCCC(CO)(CCOc2ccccc2)C1 (stereo not given) | 0.3876
CCOc1ccc(C(=O)N(Cc2cnn(C)c2)C(C)C)cc1OCC | 111.9
CC(=O)N1CCc2c(nc(N(C)C)nc2NCCc2cccs2)C1 | 30.52
COc1cnc(N2C[C@H](CO)C[C@H](CN3CCOCC3)C2)nc1 | -6.58
Cc1nc(-c2ccc(F)cc2)nc2c1CCN(C(=O)CN(C)C)CC2 | 3.588
CCC1=N[C@@]2(CC[C@@H]3CN(C(=O)NCc4ccccc4)C[C@@H]32)C(=O)N1C | -13.65
CCc1cnc(N2C[C@H]3C[C@H](C(=O)NC)[C@@H](C2)O3)nc1 | 2.577
CCc1oc(C(=O)NCCNS(C)(=O)=O)cc1CN1CCCC1 | 20.77
CCNc1cc2c(nn1)CCN(C(=O)C(C)c1c(C)noc1C)C2 (stereo not given) | 124.9
CCOCCn1nc(C)cc1C(=O)N1C[C@@H](C)[C@](O)(C2CC2)C1 | -17.93

SMILES | Percent Effect [%]
O=C(NCCCN1CCCC1=O)c1ccc(-n2ccc3ccccc32)s1 | 114.9
Cn1ccnc1SCCNc1nccc(C(F)(F)F)n1 | -12.11
COCCNC(=O)C[C@@H]1COC[C@H]2CN(C(=O)c3cnccn3)C[C@@H]12 | -3.747
O=C(C1CCOC1)N1CCC2(CC1)CN(c1ncccn1)CCO2.O=C(O)C(F)(F)F (stereo not given) | -29.34
CC(C)c1cc(C(=O)N(C)C(C)c2nccs2)no1 (stereo not given) | -2.417
O=C(CC1CC1)N1CC[C@@H]2[C@H](CC1)N(Cc1cccnc1)CCS2(=O)=O.O=C(O)C(F)(F)F.O=C(O)C(F)(F)F | 93.65
O=S(=O)(NCc1cccnc1OC1CCCC1)N1CCOCC1 | -7.047
CN1CCN(C2CCN(C(=O)CCC3CCCC3)CC2)CC1.O=C(O)C(=O)O | 6.776
CC(CCSc1ccccc1)N1CCCN(C(N)=O)CC1 (stereo not given) | 1.732
CS(=O)(=O)NCc1cn2c(n1)CN(Cc1cccnc1)CC2.O=C(O)C(F)(F)F.O=C(O)C(F)(F)F | 116.6
CN(CC1CCCCO1)c1nc2c(cc1C(N)=O)CCC2 (stereo not given) | -5.698
CC(C)Cc1nc(CS(=O)(=O)c2ccccc2)no1 | -7.933
FC(F)Sc1ccc(NCc2nnc(C3CC3)o2)cc1 | -0.3922
COc1ccccc1C1CNCCN1C(=O)c1ccc(F)cc1 (stereo not given) | 170.1
Cc1cc2n(n1)CC(CNCc1cnn(-c3ccccc3)c1)CN2 (stereo not given) | -14.73
CCc1nc(C(=O)N2CCOCC2CC(=O)c2ccccc2)c[nH]1 (stereo not given) | -17.76
Cc1cc(C(F)(F)F)cc(N2CCN(Cc3ccccc3)CC(O)C2)n1 (stereo not given) | -8.979
COc1cccc(OC2CN(C(=O)CCn3cnnn3)C2)c1 | -0.2846
CC(NCc1cccc(C#N)c1)c1ccccn1.Cl (stereo not given) | -10.04
c1cnc(CC2CCN(c3cnccn3)CC2)cn1 | 139.5
O=C(c1ccc[nH]1)N1Cc2nccn2CC(COc2cccnc2)C1 (stereo not given) | 86.9
CCN(CC)c1ccc(NS(=O)(=O)c2cncc(F)c2)cn1 | -6.269
O=C(O)C1(Cc2ccc(F)cc2)CCCN(Cc2ccncc2)C1 (stereo not given) | -12.28
Cn1cc(CNCC2(N3CCCCC3)Cc3ccccc3C2)cn1 | -0.5934
Cc1nnc(NCCc2nc3ccc(F)cc3n2C)c(C#N)c1C | -11.69

SMILES | Percent Effect [%]
Cc1nc(CN2CCOC(CNc3cccnn3)C2)oc1C (stereo not given) | 3.025
Cc1ccc(NC2CCCN(Cc3ccc(Cl)cc3)C2)nn1 (stereo not given) | 105.3
COCCCSc1ccc(NCc2ccc(C)cn2)cc1 | -7.055
CCc1nc(CC(=O)N2CCC(C(=O)N3CCCCC3)CC2)cs1 | 9.16
Cc1cc(C)c(C#N)c(NCCSc2nncn2C)n1 | 98.82
N#Cc1ccc(S(=O)(=O)NC(=O)C2CC2)c(C(F)(F)F)c1 | 6.344
Cc1cccc(C(C(=O)N(C)Cc2cc(C)no2)N(C)C)c1 (stereo not given) | -11.12
CCc1cc(=O)[nH]c2nnc(SCC(=O)NC(C)C)n12 | 9.216
CN1CCOCC12CCN(c1ccc(C#N)cc1)CC2.O=C(O)C(F)(F)F | -6.092
O=C(NC[C@H]1OC[C@@H]2CN(Cc3ccco3)CC[C@@H]21)c1cccnc1.O=C(O)C(F)(F)F.O=C(O)C(F)(F)F | 98.92
Cc1ccccc1NC(=O)CNC(C)COc1ccccc1 (stereo not given) | -5.07
Cc1noc(C(C)N2CCN(c3ccc(C#N)cn3)CC2)n1 (stereo not given) | 146.7
Cn1ccnc1CN1CCN(Cc2ccccc2C#N)CC1 | 1.879
O=C(NCc1ccco1)Nc1cccc(S(=O)(=O)C(F)F)c1 | 12.8
COc1ccc(C(=O)NS(C)(=O)=O)cc1-c1ccccc1 | -13.07
Cc1cnc(CN(Cc2ccccc2)CC(O)c2cccs2)cn1 (stereo not given) | -0.3476
Fc1ccc(CN2CCCn3cnc(COCC4CC4)c3C2)cc1.O=C(O)C(F)(F)F | 3.17
O=C(CSCC1CC1)N1CCCN(Cc2ccc(F)cc2)CC1 | 113.6
CCN(CCCNc1ncnc2cc(F)c(F)cc12)S(C)(=O)=O | -17.06
COc1ccc(-c2cc(C(=O)Nc3nc[nH]n3)[nH]n2)cc1 | 117.7
O=C(CNc1cc(-c2ccccc2)nc2ccnn12)NC1CC1 | -3.438
Cc1cc(C)nc(N(C)CCN(C)C2CCCC2)n1 | 8.027
CCNC(=O)CNC(=O)c1ccn(S(=O)(=O)c2ccc(C)cc2)c1 | 0.9489
CCC(=O)NCC(=O)N(C)C(c1ccc(Cl)cc1)c1cccnc1 (stereo not given) | 138.5
Cn1ncc2c(=O)[nH]c(CN3CCCC3Cc3ccc(F)cc3)nc21 (stereo not given) | 116
